According to PubChem BioAssay AID1963822 (ICCB-Longwood Screening Facility, Harvard Medical School, 2024):
The campaign covered roughly 55,000 compounds. About 90 (0.2%) were called active. This is one part of a sample in which actives are shown more often than they occur. The rule behind the calls is not given here.

Test: anaerobic choline-dependent bacterial growth inhibition – minimal medium, absorbance (AID 1963822)
Conditions: Gram-negative bacterium anaerobic choline minimal medium
[1] = measured here: choline growth z-score, timepoint 1, stronger effect = lower value

Compound: CCc1ccc(NS(=O)(=O)c2cc(-c3nc(C(C)C)cs3)cs2)cc1
- z-score (stronger effect = lower value): -0.41 (inactive)
- z-score [1]: 0.54

Compound: COC(=O)CC1=CC(=O)N(CC(=O)Nc2ccc(C)cc2Br)c2ccccc2N1
- z-score (stronger effect = lower value): 0.27 (inactive)
- z-score [1]: 0.25

Compound: CC(C)(C)c1ccc(S(=O)(=O)NCc2nc(N)n(S(=O)(=O)c3ccc(C(C)(C)C)cc3)n2)cc1
- z-score (stronger effect = lower value): -0.11 (inactive)
- z-score [1]: 0.06

Compound: COc1ccnc2c1c(=O)n(CC(=O)N1CCCc3ccccc31)c(=O)n2C
- z-score (stronger effect = lower value): 1.04 (inactive)
- z-score [1]: 0.31

Compound: O=C(NCCCN1CCCCC1)c1cc2n(n1)CCCN(Cc1ccc(F)cc1)C2=O
- z-score (stronger effect = lower value): 0.15 (inactive)
- z-score [1]: -0.23

Compound: O=C(O)C1Nc2ccc(Cl)cc2C2C=CCC12 (configuration not stated)
- z-score (stronger effect = lower value): 1.42 (inactive)
- z-score [1]: 2.01

Compound: CN(C)CCCNC(=O)c1sc2ncccc2c1-n1cccc1
- z-score (stronger effect = lower value): -0.76 (inactive)
- z-score [1]: -0.95

Compound: COc1cccc(C2Nc3ccc(Cl)cc3[C@H]3OCCC[C@@H]23)c1OC (some centres not stated)
- z-score (stronger effect = lower value): 1.2 (inactive)
- z-score [1]: 2.03

Compound: CCCCC/C=C\CC1OC1CCCCCCCC(=O)O (configuration not stated)
- z-score (stronger effect = lower value): -3.37 (active)
- z-score [1]: -3.13

Compound: Cc1ccc(/C=C/c2nn3c(-c4ccoc4C)nnc3s2)cc1C
- z-score (stronger effect = lower value): -0.03 (inactive)
- z-score [1]: 0.36

Compound: CC(C)c1nnc2ccc(N3CCN(C(C)C)CC3)nn12
- z-score (stronger effect = lower value): 0.55 (inactive)
- z-score [1]: -2.47

Compound: Cc1ccc(F)c(NS(=O)(=O)c2cc(-c3nc(C(C)(C)C)cs3)cs2)c1
- z-score (stronger effect = lower value): 0.79 (inactive)
- z-score [1]: 0.58

Compound: CCCCOc1ccccc1C1CC(=O)Nc2c1c(C)nn2-c1ccc2nncn2n1 (configuration not stated)
- z-score (stronger effect = lower value): 0.78 (inactive)
- z-score [1]: 0.83

Compound: CC(C)C(=O)N1CCN(c2ccc(Nc3c4c(nc5nc(-c6ccccc6)nn35)CCCC4)cc2)CC1
- z-score (stronger effect = lower value): -0.12 (inactive)
- z-score [1]: 0.82

Compound: CC(=O)N1CCCN(S(C)(=O)=O)CC1
- z-score (stronger effect = lower value): 0.45 (inactive)
- z-score [1]: 1.28

Compound: O=C(COc1ccccc1)Nc1noc(-c2ccc(Cl)cc2)n1
- z-score (stronger effect = lower value): -0.07 (inactive)
- z-score [1]: -0.68

Compound: COc1ccc(NC(=O)c2cccc(-c3nc(-c4ccc(F)cc4)no3)c2)cc1OC
- z-score (stronger effect = lower value): -1 (inactive)
- z-score [1]: -0.62

Compound: COC(=O)c1cc(S(=O)(=O)N2CCCC2C(=O)N2CCc3ccccc32)cn1C (configuration not stated)
- z-score (stronger effect = lower value): -0.38 (inactive)
- z-score [1]: -0.18

Compound: CCCN(C)S(=O)(=O)c1c(C)[nH]c(-c2nnc(C3CCC3)o2)c1C
- z-score (stronger effect = lower value): 0.79 (inactive)
- z-score [1]: 0.59

Compound: O=C1CN(Cc2ccccc2Cl)S(=O)(=O)c2ccccc2N1Cc1cccc(F)c1
- z-score (stronger effect = lower value): 0.04 (inactive)
- z-score [1]: 0.04

Compound: O=S(=O)(Nc1ccc(F)cc1)c1cc(-c2noc(C3CC3)n2)cs1
- z-score (stronger effect = lower value): 0.08 (inactive)
- z-score [1]: -0.4

Compound: COc1cccc(-c2nn(Cc3ccc(C)cc3)c(=O)c3noc(C)c23)c1
- z-score (stronger effect = lower value): 1.18 (inactive)
- z-score [1]: -0.21

Compound: CCCn1c(=O)c2ccccc2n2c(=O)n(CC(=O)c3ccc(C)cc3C)nc12
- z-score (stronger effect = lower value): -0.82 (inactive)
- z-score [1]: -0.89

Compound: Cc1ccc(N2CC(c3nc(-c4ccc(N5CCCC5)cc4)no3)CC2=O)cc1C (configuration not stated)
- z-score (stronger effect = lower value): 0.33 (inactive)
- z-score [1]: 0.93

Compound: CCC(C(=O)Nc1ccccc1OC)n1nc(-c2ccccc2)ccc1=O (configuration not stated)
- z-score (stronger effect = lower value): 0.41 (inactive)
- z-score [1]: -0.44

Compound: Cc1nc(N2CCCC2)ncc1C(=O)N1CCCCC1
- z-score (stronger effect = lower value): 0.92 (inactive)
- z-score [1]: -0.25

Compound: Cc1ccc2c(c1)OCC(=O)N2CC(=O)O
- z-score (stronger effect = lower value): -1.28 (inactive)
- z-score [1]: -1.54

Compound: Cc1sc2cc(C(=O)NCCN3CCN(C)CC3)[nH]c2c1CN1CCCCC1
- z-score (stronger effect = lower value): -0.21 (active)
- z-score [1]: -4.45

Compound: CCN1CCN(C(=O)C2CCCN(S(=O)(=O)c3cc(-c4noc(C5CC5)n4)sc3C)C2)CC1 (configuration not stated)
- z-score (stronger effect = lower value): 0.63 (inactive)
- z-score [1]: 0.78

Compound: CCn1nc(C)c(CCN(C)C(=O)NCC2CCCO2)c1C (configuration not stated)
- z-score (stronger effect = lower value): -1.05 (inactive)
- z-score [1]: -1.68

Compound: O=C(Nc1ccc(F)cc1)c1ccccn1
- z-score (stronger effect = lower value): -3.6 (inactive)
- z-score [1]: -3.98

Compound: CN1CCN(CCNC(=O)c2cnc3sc4c(n3c2=O)CCC4)CC1
- z-score (stronger effect = lower value): -0.87 (inactive)
- z-score [1]: -0.3

Compound: CC(C)c1ccc(N2C(=O)c3cc4ccsc4n3CC2(C)C(=O)NC2CCCC2)cc1 (configuration not stated)
- z-score (stronger effect = lower value): 0.43 (inactive)
- z-score [1]: 0.35

Compound: CC(C)NC(=O)Cc1csc(NC(=O)C2CC2)n1
- z-score (stronger effect = lower value): 0.37 (inactive)
- z-score [1]: -0.55

Compound: COc1ccc2cc3c(nc2c1)N(C(=O)c1ccc(OC)c(OC)c1)CC3
- z-score (stronger effect = lower value): 0.77 (inactive)
- z-score [1]: 0.04

Compound: COCC(=O)Nc1ccc(-c2nc3ccccc3s2)cc1
- z-score (stronger effect = lower value): -0.9 (inactive)
- z-score [1]: -0.43

Compound: O=C(NCc1ccc(Cl)cc1)c1ccc(-n2nnc3cccnc32)cc1
- z-score (stronger effect = lower value): 0.42 (inactive)
- z-score [1]: 0.46

Compound: Cn1cc(CN2CCC(C(=O)N3CCCC3)CC2)c2cc(Cl)ccc21
- z-score (stronger effect = lower value): -1.08 (inactive)
- z-score [1]: -0.88

Compound: COc1ccc(NS(=O)(=O)c2cc(-c3nc(-c4ccccc4)no3)sc2C)cc1OC
- z-score (stronger effect = lower value): 0.43 (inactive)
- z-score [1]: -0.06

Compound: Cn1c(=O)n(-c2ccc(F)cc2)c2nc(-c3cccc(F)c3)nc(C(N)=O)c21
- z-score (stronger effect = lower value): -0.47 (inactive)
- z-score [1]: 0.68

Compound: O=C(Cn1nc2n(CCc3ccccc3)c(=O)c3ccccc3n2c1=O)NCc1ccccc1Cl
- z-score (stronger effect = lower value): 0.2 (inactive)
- z-score [1]: 0.39

Compound: CC(C)n1cnc(S(=O)(=O)N2CCC(C(=O)N3CCCC3)CC2)c1
- z-score (stronger effect = lower value): 0.57 (inactive)
- z-score [1]: -0.23

Compound: CCOc1ccc(CNC(=O)C2(NS(=O)(=O)c3cccc4cccnc34)CCCCC2)cc1
- z-score (stronger effect = lower value): 0.35 (inactive)
- z-score [1]: 0.16

Compound: COc1cc(C2OC(c3ccccc3)=NN2C(C)=O)ccc1O (configuration not stated)
- z-score (stronger effect = lower value): -1.46 (inactive)
- z-score [1]: -1.53

Compound: CCc1ccc(-c2ccc(=O)[nH]n2)cc1S(=O)(=O)N1CCOCC1
- z-score (stronger effect = lower value): -0.21 (inactive)
- z-score [1]: -0.65

Compound: Cc1cn(C)c(CC(=O)NC2CCN(Cc3ccccc3)CC2)c1C(=O)O
- z-score (stronger effect = lower value): -0.86 (inactive)
- z-score [1]: 0.19

Compound: O=C(c1cc2cc(Cl)ccc2[nH]1)N1CCCN(c2ccc(=O)n(-c3ccccc3)n2)CC1
- z-score (stronger effect = lower value): -1.08 (inactive)
- z-score [1]: -1.54

Compound: CCN1C(=O)c2ccccc2Sc2cc(-c3noc(-c4ccc5c(c4)OCO5)n3)ccc21
- z-score (stronger effect = lower value): 0.5 (inactive)
- z-score [1]: 0.22

Compound: Cc1ccc(-c2noc(CCn3nc(-c4ccc5c(c4)OCO5)ccc3=O)n2)cc1
- z-score (stronger effect = lower value): 1.77 (inactive)
- z-score [1]: 1.44

Compound: COc1ccc(-c2nc(SCC(=O)Oc3ccc(C)cc3C)n3[nH]c(=O)cc3n2)cc1
- z-score (stronger effect = lower value): -0.54 (inactive)
- z-score [1]: -0.44

Compound: COc1ccc(-c2nn(-c3ccccc3)cc2C2CC(c3ccccc3)=NN2S(C)(=O)=O)cc1 (configuration not stated)
- z-score (stronger effect = lower value): 0.58 (inactive)
- z-score [1]: 0.97
